Tb PYK inh = blocks Trypanosoma brucei pyruvate kinase; TbPYK enzyme, Kinase-Glo Plus ATP luminescence, 45 min; Potency, µM (series often up to 76.8 µM), without a hit: top-dose activity, negative = inhibition, usual class: inhibitors; 410,000 tested, 0.12% active; AID 624173; note: potency is the fitted concentration of half-maximal effect; % is set by controls: 0 for no effect and ±100 for the full control effect; nearly all actives have a fitted effect of over 50% in size
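Enzyme and substrate buffer are dispensed first and compound is pin-transferred. ADP at 130 uM final then starts the reaction, which runs 45 min at room temperature. Detection reagent is added for 10 min before luminescence is imaged.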
Sm TGR inh = blocks Schistosoma mansoni thioredoxin glutathione reductase | purified TGR, DTNB reduction, TNB absorbance 405 nm | Potency, µM (doses to about 114 µM), without a hit: top-dose activity change, negative = inhibition, most hits filed as inhibitors | 360,000 tested, 3% active | AID 485364; note: potency is the fitted concentration of half-maximal effect; % is set by controls: 0 for no effect and ±100 for the full control effect; nearly all actives have a fitted effect of over 60% in size
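First, TGR (20 nM dispensed) and NADPH were mixed with compound. Second, a 15 min room-temperature incubation followed. Third, further NADPH and then DTNB were added to start the reaction. Finally, TNB absorbance was monitored kinetically.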
Giardia FBPA inh-1 = inhibitors of Giardia lamblia fructose-1,6-bisphosphate aldolase; purified Giardia FBPA; A8B2U2; Potency, µM (series often up to 59.6 µM), inactives show top-dose activity, negative = inhibition, most hits filed as inhibitors; 290,000 tested, 0.71% active; note: potency is the fitted concentration of half-maximal effect; % is set by controls: 0 for no effect and ±100 for the full control effect; nearly all actives have a fitted effect of over 55% in size
Target sequence (A8B2U2 whole entry, looked up): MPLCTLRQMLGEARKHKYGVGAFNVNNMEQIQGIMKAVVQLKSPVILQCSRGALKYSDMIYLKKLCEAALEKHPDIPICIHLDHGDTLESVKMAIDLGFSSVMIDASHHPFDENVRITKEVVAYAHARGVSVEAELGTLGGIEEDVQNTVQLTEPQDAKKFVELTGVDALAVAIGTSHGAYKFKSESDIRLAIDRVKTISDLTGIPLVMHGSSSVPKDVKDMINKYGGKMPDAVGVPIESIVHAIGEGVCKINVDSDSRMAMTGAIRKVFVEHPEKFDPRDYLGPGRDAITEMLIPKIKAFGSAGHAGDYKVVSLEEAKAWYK
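40 nM FBPA preincubated 10 min at RT with compound (up to 57.5 uM final), then substrate plus GAPDH/TPI/NAD/arsenate coupling and diaphorase/resazurin added. Fluorescence read after 20 min at RT, 525/598 nm.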
LmPK inh = blocks Leishmania mexicana pyruvate kinase activity; 290,000 tested, 0.37% active; purified LmPK, Kinase-Glo ATP luminescence, 1 h; AID 1721; Potency, µM (top dose mostly 57.5 µM), inactives show top-dose activity change, negative = inhibition, hits mostly inhibitors; Q27686; note: potency is the fitted concentration of half-maximal effect; % is set by controls: 0 for no effect and ±100 for the full control effect
Target sequence (Q27686 whole entry, looked up): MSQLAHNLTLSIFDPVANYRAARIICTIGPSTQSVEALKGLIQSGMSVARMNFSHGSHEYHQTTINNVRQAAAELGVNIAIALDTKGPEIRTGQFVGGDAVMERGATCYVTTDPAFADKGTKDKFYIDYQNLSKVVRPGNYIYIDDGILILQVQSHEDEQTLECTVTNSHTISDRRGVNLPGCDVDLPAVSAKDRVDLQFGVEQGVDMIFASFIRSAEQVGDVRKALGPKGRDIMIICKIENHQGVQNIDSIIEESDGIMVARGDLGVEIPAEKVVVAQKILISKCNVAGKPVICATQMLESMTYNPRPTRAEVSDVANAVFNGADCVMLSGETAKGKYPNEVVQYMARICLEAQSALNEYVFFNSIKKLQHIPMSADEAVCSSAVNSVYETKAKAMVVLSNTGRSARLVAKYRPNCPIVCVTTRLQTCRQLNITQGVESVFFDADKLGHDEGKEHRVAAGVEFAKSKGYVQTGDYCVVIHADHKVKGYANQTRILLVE
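Purified LmPK (0.1 nM) with 0.5 mM PEP and 0.1 mM ADP in imidazole buffer pH 7.2 with MgCl2/KCl, 1 h at room temperature. ATP formed was read by luciferase luminescence and normalized to no-enzyme and uninhibited controls.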
CHX counter = counter-screen for Shiga toxin inhibitors: cycloheximide protein synthesis inhibition. cell reporter, cycloheximide protein synthesis inhibition counterscreen. max response, %. 300,000 tested, 12% active; in the data active = max response mostly above about 13%, no sharp cut-off; inactive = mostly below about 14%; note: read at 38.3 µM for the half of the compounds with a filed dose; 0% is about no effect
Shiga inhibitor = inhibitors of Shiga toxin in Vero cells; Vero cells, Shiga toxin protein synthesis inhibition reporter; inhibition, % at 38.7 µM; 290,000 tested, 9.2% active; AID 2315; in the data active = inhibition mostly above about 28%, no sharp cut-off; inactive = mostly below about 43%; note: 0% is about no effect
Giardia growth = inhibitors of Giardia lamblia growth. shares compounds with Giardia FBPA inh-1. Giardia lamblia trophozoite growth inhibition. Potency, µM (highest dose often 57.5 µM), inactives show at the highest dose activity change, negative = inhibition, usual class: inhibitors. 1,500 tested, 5% active;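 note: potency is the fitted concentration of half-maximal effect; trophozoites exposed to compound for 48 h at 37 °C; % is set by controls: 0 for no effect and ±100 for the full control effect; nearly all actives have a fitted effect of over 70% in size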
Mammalian tox = toxic to mammalian cells in Giardia aldolase counter-screen; shares compounds with Giardia FBPA inh-1; mammalian cell viability counter-screen, qHTS; Potency, µM (series often up to 57.5 µM), for inactives: at the highest dose viability change, negative = toxicity, hits mostly inhibitors; 1,500 tested, 4% active; AID 2786;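 note: Chinese hamster ovary cells used as mammalian cytotoxicity surrogate; viability measured as cellular ATP by luminescence; potency is the fitted concentration of half-maximal effect; compound exposure lasted 48 h before reading; % is set by controls: 0 for no effect and ±100 for the full control effect; nearly all actives have a fitted effect of over 60% in size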
Giardia FBPA inh-2 = confirmation of Giardia fructose-bisphosphate aldolase inhibitors; 1,500 tested, 5% active; shares compounds with Giardia FBPA inh-1; Potency, µM (top dose mostly 57.5 µM), inactives show top-dose activity change, negative = inhibition, most hits filed as inhibitors; purified Giardia aldolase enzyme activity, qHTS; note: potency is the fitted concentration of half-maximal effect; % is set by controls: 0 for no effect and ±100 for the full control effect; nearly all actives have a fitted effect of over 45% in size
Rabbit aldolase = blocks rabbit muscle aldolase in Giardia aldolase selectivity test; Potency, µM (series often up to 57.5 µM), without a hit: at the top dose activity, negative = inhibition, usual class: inhibitors; shares compounds with Giardia FBPA inh-1; Rabbit muscle FBPA enzyme inhibition, selectivity counter-screen; AID 2794; 1,500 tested, 4% active; note: potency is the fitted concentration of half-maximal effect; % is set by controls: 0 for no effect and ±100 for the full control effect; nearly all actives have a fitted effect of over 60% in size
GAPDH counter = counter-screen for Giardia aldolase inhibitors: GAPDH coupling enzyme; shares compounds with Giardia FBPA inh-1; GAPDH coupling enzyme counterscreen, biochemical, qHTS; Potency, µM (doses to about 57.5 µM), for inactives: at the top dose activity change, negative = inhibition, most hits filed as inhibitors; 1,500 tested, 6% active; AID 2795; note: potency is the fitted concentration of half-maximal effect; % is set by controls: 0 for no effect and ±100 for the full control effect; nearly all actives have a fitted effect of over 55% in size
* marks the source's active call; other numbers are inactive results; [ ] = dose if it differs, or a comment. This is one part of a sample in which hits are shown more often than they occur. Unless noted, calls come from the whole dose curve; as a rule, active = well fitted curve in the direction sought with a large enough effect; inconclusive = small, poorly fitted or top-dose-only effect, or another doubt; inactive = no such curve, though single readings can be large; an effect the other way counts as inactive or inconclusive.

Results for COC(=O)CC1C(=O)NCCN1C(=S)NC(=O)c1ccccc1[N+](=O)[O-] (stereo not drawn) ?
Tb PYK inh: -7.6%; Sm TGR inh: -0.4%; Giardia FBPA inh-1: 7.06µM*; LmPK inh: 0.9%; CHX counter: -4.4; Shiga inhibitor: -7.9; Giardia growth: -35.5%; Mammalian tox: -12.0%; Giardia FBPA inh-2: 2.4%; Rabbit aldolase: 1.5%; GAPDH counter: 13.1%

What do the screens show for `COc1ccc(CN2CCN(Cc3ccco3)CC2)cc1OC`?
Tb PYK inh: -0.1%; Sm TGR inh: -9.5%; Giardia FBPA inh-1: 12.6µM*; LmPK inh: -2.5%; CHX counter: -0.4; Giardia growth: -6.3%[10.4 µM]; Mammalian tox: -5.5%; Giardia FBPA inh-2: 0.3%; Rabbit aldolase: 7.5%; GAPDH counter: 7.6%

What do the screens show for `CCOc1ccc2c(c1)c(=O)c(C(=O)c1ccc3c(c1)OCO3)cn2Cc1ccc(F)cc1`?
Tb PYK inh: 1.9%; Sm TGR inh: -8.5%

What do the screens show for `CCS(=O)(=O)N1CCN(Cc2ccncc2)CC1`?
Tb PYK inh: -7.8%; Sm TGR inh: 5.4%; Giardia FBPA inh-1: 14.1µM*; LmPK inh: -2.6%; CHX counter: -1.8; Shiga inhibitor: 1.7; Giardia growth: 13.7%; Mammalian tox: 11.6%; Giardia FBPA inh-2: 7.5%; Rabbit aldolase: 3.9%; GAPDH counter: 17.3%

How did Cc1ccccc1CNc1nc(N)n(-c2ccccc2)n1 do in these assays?
Tb PYK inh: 1.3%; Sm TGR inh: 9.2%; Giardia FBPA inh-1: -15.2%; LmPK inh: -0.3%; CHX counter: 8.7; Shiga inhibitor: 31.9

How did Cc1ccc(NC(=S)Nn2cnnc2)c(C)c1 do in these assays?
Sm TGR inh: 3.9%; Giardia FBPA inh-1: 12.6µM*; LmPK inh: 4.7%; CHX counter: -2.1; Shiga inhibitor: -13.5; Giardia growth: -17.5%; Mammalian tox: 12.9%; Giardia FBPA inh-2: -1.0%; Rabbit aldolase: 10.1%; GAPDH counter: 10.8%

Results for CCOC(=O)C(C)Sc1nc(-c2ccccn2)ncc1OC (stereo not drawn) ?
Tb PYK inh: -4.3%; Sm TGR inh: 4.2%; Giardia FBPA inh-1: 15.8µM*; LmPK inh: -2.4%; CHX counter: 11.7; Shiga inhibitor: 1.5; Giardia growth: inconclusive; Mammalian tox: -28.2%; Giardia FBPA inh-2: -11.7%; Rabbit aldolase: -10.7%; GAPDH counter: inconclusive

What do the screens show for `COC(=O)N1CCC[C@@]2(CCN(Cc3cc(C(F)(F)F)cc(C(F)(F)F)c3)C2)C1`?
Tb PYK inh: 0.2%; Giardia FBPA inh-1: 0.4%

Results for CC(C)n1cnc2c(=S)nc[nH]c21 ?
Tb PYK inh: -13.5%; Sm TGR inh: 70.4%; Giardia FBPA inh-1: 3.15µM*; LmPK inh: -2.4%; CHX counter: -2.1; Shiga inhibitor: -4.9; Giardia growth: 5.7%[38.3 µM]; Mammalian tox: -2.1%; Giardia FBPA inh-2: -1.7%; Rabbit aldolase: -20.3%; GAPDH counter: inconclusive

What do the screens show for `O=C(c1ccccc1)c1ccc2n1CC[C@H]2C(=O)O`?
Tb PYK inh: -14.9%[33.2 µM]; Giardia FBPA inh-1: -4.8%[21.7 µM]

What do the screens show for `Cc1cc(C)c(NC(=S)NCCCSC2CCCCC2)c(C)c1`?
Tb PYK inh: -21.4%; Sm TGR inh: 8.4%; Giardia FBPA inh-1: 15.8µM*; LmPK inh: 1.6%; CHX counter: 1.3; Shiga inhibitor: -8.2; Giardia growth: inconclusive; Mammalian tox: 14.1%; Giardia FBPA inh-2: 9.0%; Rabbit aldolase: 15.9%; GAPDH counter: -0.9%

What do the screens show for `C(=C\CSc1ncn[nH]1)/CSc1ncn[nH]1`?
Tb PYK inh: 0.0%; Sm TGR inh: 0.1%; Giardia FBPA inh-1: inconclusive; LmPK inh: -6.8%; CHX counter: -2.0; Shiga inhibitor: -4.7; Giardia growth: 0.4%[38.3 µM]; Mammalian tox: 3.6%; Giardia FBPA inh-2: -1.8%; Rabbit aldolase: 1.0%; GAPDH counter: 1.9%

How did Cc1cccc(OCc2nn[nH]n2)c1C do in these assays?
Tb PYK inh: 2.4%; Sm TGR inh: 8.1%; Giardia FBPA inh-1: 14.1µM*; LmPK inh: -3.6%; CHX counter: -3.8; Shiga inhibitor: -9.9; Giardia growth: 26.0%; Mammalian tox: -4.4%; Giardia FBPA inh-2: 4.1%; Rabbit aldolase: 12.6%; GAPDH counter: 16.0%

How did CN(C)S(=O)(=O)c1cccc(COc2ccccc2C(=O)Nc2ccccc2)c1 do in these assays?
Tb PYK inh: 3.6%; Sm TGR inh: -11.8%; LmPK inh: -10.0%; CHX counter: 9.4; Shiga inhibitor: 13.3

How did O=C(Nc1cccc(F)c1)N1CCC2(CCNCC2)CC1 do in these assays?
Tb PYK inh: -7.1%; Giardia FBPA inh-1: 6.1%

How did O=C(c1ccc(Cl)c(S(=O)(=O)N2CCCCCC2)c1)N1CCCC1 do in these assays?
Tb PYK inh: 0.4%; Sm TGR inh: -19.5%; Giardia FBPA inh-1: 3.2%; LmPK inh: -0.5%; CHX counter: -2.9; Shiga inhibitor: -5.9

Results for O=c1[nH]c(=S)[nH]c(O)c1C(c1ccccn1)c1c(O)[nH]c(=S)[nH]c1=O ?
Tb PYK inh: -29.3%; Sm TGR inh: -28.6%; Giardia FBPA inh-1: 15.8µM*; LmPK inh: 0.6%; CHX counter: 2.8; Shiga inhibitor: 9.0; Giardia growth: 1.6%[10.4 µM]; Mammalian tox: 12.7%; Giardia FBPA inh-2: -2.3%; Rabbit aldolase: 11.1%; GAPDH counter: -4.9%

How did CCOC(=O)c1c(NC(=O)CN(C)C2CCN(C)CC2)sc(C(=O)Nc2ccccc2)c1C do in these assays?
Tb PYK inh: 16.1%; Sm TGR inh: 2.1%; Giardia FBPA inh-1: 19.9µM*; LmPK inh: 0.7%; CHX counter: 7.6; Shiga inhibitor: 10.5; Giardia growth: inconclusive; Mammalian tox: -13.5%; Giardia FBPA inh-2: 2.1%; Rabbit aldolase: 5.2%; GAPDH counter: 6.9%

Assay outcomes deposited in PubChem by National Center for Advancing Translational Sciences (NCATS).
